Nucleolar normality score data for one molecule are collected here from the supplement of paper PMC10723795.

Molecules are shown by their SMILES. ± gives the standard deviation of the averaged measurements.

For the test, the system named is CHON-002. Description: nucleolar normality score relative to DMSO (fraction of DMSO control); RPE1 is a non-cancer human cell line; higher = more normal nucleoli (less nucleolar stress). The method, then: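 Selected screen hits were validated in hTERT lines (BJ5TA, CHON-002, RPE1) and cancer lines (DLD1, HCT116). Cells were immunostained for nucleolin and UBF and the nucleolar normality score was measured per field of view, with 4 fields per drug. Scores are normalized to each cell line's own DMSO control. Dose and time are not stated for this panel.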
The molecule `CC[C@@]1(O)C(=O)OCc2c1cc1n(c2=O)Cc2cc3ccccc3nc2-1` [Camptothecin] returned a nucleolar normality score of 0.38 ± 0.047.
